Test systems include NCI-H23 lung; NCI-H226 lung; NCI-H322M lung; HOP-62 NSCLC; NCI-H460 lung; HOP-92 NSCLC; NCI-H522 lung; A549/ATCC NSCLC; 786-0 renal; COLO 205 colon.
Test in all cases: NCI-60 one-dose screen, 48 h (100 = growth as untreated, 0 = no growth, -100 = all killed)
Common to all, as to details: 10 µM unless noted

This is part of a sample that, as a whole, favours compounds with a hit. Of some 83,000 tested, about 20% had one in any assay.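 For each line, cells grew in 96-well plates with the test compound present at a single concentration for 48 hours.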 Values without a mark were called inactive. Active and inactive are the calls of the source. The calls were made as follows: active = growth percent below 10; inactive = the rest.

Turning to `CC(=O)N(C)c1ccc(Nc2cc(C)[nH]c3ccc4ncnc4c23)cc1`, the growth in the test on NCI-H23 lung is 50.4%; with NCI-H226 lung it was 54.8%; in the test with NCI-H322M lung, 77%; in the test on HOP-62 NSCLC, 54.3%; with NCI-H460 lung, 22.4%; in the test on HOP-92 NSCLC, -2.3% (active). Moreover, the growth is 22.1% in the test with NCI-H522 lung, 67.2% in the test with A549/ATCC NSCLC, 55.8% in the test on 786-0 renal and 53.3% in the test with COLO 205 colon.

As to `O=C(NNC(=S)Nc1ccccc1)c1ccc(Nc2ncnc3c2cnn3-c2cccc(Br)c2)cc1`, the growth in the test with NCI-H23 lung is 99.8%; with NCI-H226 lung it was 94.3%; in the test on NCI-H322M lung, 95.5%; in the test with HOP-62 NSCLC it was 88%; in the test on NCI-H460 lung, 112%; in the test on HOP-92 NSCLC, 93.5%. For the same compound, the growth in the test on NCI-H522 lung is 88.6%; in the test with A549/ATCC NSCLC it was 112%; in the test with 786-0 renal it was 105%.

In the case of `CCCCCCCCCCC(C(O)c1ccccc1)N1CCCCC1` (stereo unspecified), the growth with NCI-H23 lung is 49.6%; in the test with NCI-H226 lung, 33.6%; in the test on NCI-H322M lung, 45.8%; with HOP-62 NSCLC it was -75.3% (active); with NCI-H460 lung, -74.5% (active); in the test on HOP-92 NSCLC, -14.8% (active). Moreover, the growth in the test with NCI-H522 lung is 18%; in the test with A549/ATCC NSCLC, 47.3%; with 786-0 renal, 29%.

On to `Cc1cc(O)c(C2=NN(c3ccc(S(N)(=O)=O)cc3)C(c3ccc(Cl)cc3)C2)c(C)c1Cl` (stereo unspecified), for which the growth is 78.8% in the test on NCI-H23 lung; 106% in the test on NCI-H226 lung; 75.3% in the test on NCI-H322M lung; 84.3% in the test with HOP-62 NSCLC; 3.35% (active) with NCI-H460 lung; 21.3% in the test with HOP-92 NSCLC. The growth in the test with NCI-H522 lung was 57.7%; in the test with A549/ATCC NSCLC, 33.2%; with 786-0 renal it was 43.3%.

Turning to `CSCCC1NC(=O)C(C(C)=Nc2ccccc2)=C1O` (stereo unspecified), the growth is 105% with NCI-H23 lung; 112% with NCI-H226 lung; 102% in the test with NCI-H322M lung; 107% in the test with HOP-62 NSCLC; 114% in the test on NCI-H460 lung; 108% in the test with HOP-92 NSCLC. Moreover, the growth in the test with NCI-H522 lung is 116%; with A549/ATCC NSCLC it was 101%; with 786-0 renal, 98.9%.

As to `COc1cc2nccc(Oc3ccc(NC(=O)C4(C(=O)Nc5ccc(F)cc5)CC4)cc3)c2cc1Oc1ccc(N)cn1`, the growth is 49.3% in the test on NCI-H23 lung; 36.5% with NCI-H226 lung; 49.4% in the test on NCI-H322M lung; 51.2% in the test on HOP-62 NSCLC; 31% with NCI-H460 lung; -11.5% (active) with HOP-92 NSCLC. Further, the growth was 51.3% with NCI-H522 lung, 22.7% in the test on A549/ATCC NSCLC and 39.1% in the test on 786-0 renal.

With `COc1ccc(Br)c2ccccc12`, the growth in the test with NCI-H23 lung is 109%; with NCI-H226 lung, 106%; with NCI-H322M lung, 117%; with HOP-62 NSCLC, 103%; in the test on NCI-H460 lung, 114%; in the test with HOP-92 NSCLC, 93.9%. Moreover, the values for the growth with NCI-H522 lung, in the test with A549/ATCC NSCLC and with 786-0 renal were 97.9%, 104% and 115%, respectively.

On to `C1=C\CCCCN2CC[C@H]3[C@H](CCCC/C=C\CCCN4C[C@@H](CCCCC/1)C[C@@H]3C4)C2`, for which the growth in the test with NCI-H23 lung is 79.5%; with NCI-H226 lung, 110%; in the test on NCI-H322M lung, 108%; in the test on HOP-62 NSCLC, 76.3%; in the test on NCI-H460 lung it was 51.8%; in the test with HOP-92 NSCLC, 17.6%. For the same compound, the growth with NCI-H522 lung is 47.8%; with A549/ATCC NSCLC, 48.9%; with 786-0 renal, 73.2%.

`C=CCn1c(SCC(=O)Nc2ccc(/C(C)=N\O)cc2)nnc1-c1cc(-c2ccc(Cl)cc2)nc2ccccc12`: the growth is 24.1% in the test with NCI-H23 lung; 50.7% in the test on NCI-H226 lung; 26.2% in the test with NCI-H322M lung; 49.6% in the test on HOP-62 NSCLC; 17.2% in the test on NCI-H460 lung; 50.4% in the test with HOP-92 NSCLC. Moreover, the growth in the test on NCI-H522 lung is 22.4%; in the test with A549/ATCC NSCLC it was 19.4%; with 786-0 renal, 23%.

`COc1ccc(/C=c2\c(=O)n(-c3ccccc3)c3nn4c(n23)=NNC42CCCCC2)cc1`: the growth with NCI-H23 lung was 92.7%; with NCI-H226 lung it was 75.8%; in the test with NCI-H322M lung, 96.3%; in the test with HOP-62 NSCLC it was 87.7%; in the test with NCI-H460 lung it was 101%; in the test with HOP-92 NSCLC, 94.1%. The growth in the test on NCI-H522 lung is 90.3%; in the test on A549/ATCC NSCLC it was 104%; in the test on 786-0 renal, 106%.

Take `NC(N)=N/N=C/c1ccccc1`: the growth in the test with NCI-H23 lung is 102%; in the test on NCI-H226 lung, 97.8%; in the test on NCI-H322M lung, 91.2%; in the test with HOP-62 NSCLC it was 101%; in the test on NCI-H460 lung, 103%; in the test on HOP-92 NSCLC, 95.8%. The growth with NCI-H522 lung is 85.6%; with A549/ATCC NSCLC, 97.4%; in the test on 786-0 renal it was 103%.

As to `Cc1cc2nc3c(=O)[nH]c(=O)nc-3n(CC=O)c2cc1C`, the growth with NCI-H23 lung was 108%; in the test with NCI-H226 lung it was 91%; in the test on NCI-H322M lung, 110%; in the test with HOP-62 NSCLC, 106%; with NCI-H460 lung, 106%; in the test with HOP-92 NSCLC, 293%. The growth is 107% in the test with NCI-H522 lung, 115% in the test on A549/ATCC NSCLC and 105% in the test with 786-0 renal.

Consider `C=C1NC(=O)C(C(C)CC)NC(=O)C2CSCC(NC(=O)CCC(=O)O)C(=O)NC(Cc3ccccc3)C(=O)NC(C)C(=O)NC(CC(C)CC)C(=O)NC(C(=O)NC(Cc3ccccc3)C(=O)N3CCCC3C(=O)N2)C(C)OC(=O)C(CO)NC(=O)C(C(O)COC)N(C)C(=O)C(C(C)C)NC(=O)C(CC(C)CC)NC1=O` (stereo unspecified), for which the growth in the test on NCI-H23 lung is 38.6% [6 µM]; in the test on NCI-H226 lung, 56.8% [6 µM]; in the test on NCI-H322M lung it was 39.8% [6 µM]; with HOP-62 NSCLC it was 17.3% [6 µM]; in the test with NCI-H460 lung, -4.11% [6 µM] (active); with HOP-92 NSCLC, 42% [6 µM]. For the same compound, the growth with NCI-H522 lung was -19.3% [6 µM] (active); with A549/ATCC NSCLC, 10.9% [6 µM].

Take `Fc1ccc2nc(-c3ccc(-c4noc(-c5ccc(Cl)cc5)n4)cc3)[nH]c2c1`: the growth in the test on NCI-H23 lung was 104%; with NCI-H226 lung, 97.1%; with NCI-H322M lung, 107%; in the test on HOP-62 NSCLC it was 103%; in the test with NCI-H460 lung, 103%; with HOP-92 NSCLC, 105%. For the same compound, the growth in the test on NCI-H522 lung is 87.1%; in the test with A549/ATCC NSCLC, 100%; with 786-0 renal, 86.5%.
